# In the supplement of paper PMC8728848:
# Only a selection was taken, and the strongest signals are over-represented in it overall.
# Tests used:
# Assay in all cases: glycan array binding signal (z-score within array); higher = stronger binding
# Conditions in all cases: glycan notation: IUPAC condensed, linker removed
# [1] = molecular target: Fuc(a1-2)Gal(b1-3)GlcNAc(b1-2)Man(a1-3)[Fuc(a1-2)Gal(b1-3)GlcNAc(b1-2)Man(a1-6)]Man(b1-4)GlcNAc(b1-4)GlcNAc
# Method in brief: (§1)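 Columns mapping to the same glycan were averaged after glycan names were converted to IUPAC-condensed notation. The data come from 3228 arrays in the Consortium for Functional Glycomics database, limited to those with an available protein sequence. Binding is reported as a within-array Z-score averaged across arrays of one protein sequence and across linkers.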
# [2] = molecular target: Fuc(a1-2)Gal(b1-3)GlcNAc(b1-3)[Gal(b1-4)[Fuc(a1-3)]GlcNAc(b1-6)]Gal(b1-4)Glc
# Method in brief: as §1
# [3] = molecular target: Fuc(a1-2)Gal(b1-3)[Fuc(a1-4)]GlcNAc(b1-2)Man(a1-3)[Fuc(a1-2)Gal(b1-3)[Fuc(a1-4)]GlcNAc(b1-2)Man(a1-6)]Man(b1-4)GlcNAc(b1-4)GlcNAc
# Method in brief: as §1
# Fuc(a1-2)Gal(b1-4)GlcNAc = molecular target: Fuc(a1-2)Gal(b1-4)GlcNAc
# Method in brief: as §1
# Fuc(a1-2)Gal6S(b1-4)Glc = molecular target: Fuc(a1-2)Gal6S(b1-4)Glc
# Method in brief: as §1
# Fuc(a1-2)[Gal(a1-3)]Gal = molecular target: Fuc(a1-2)[Gal(a1-3)]Gal
# Method in brief: as §1
# [4] = molecular target: Fuc(a1-2)[Gal(a1-3)]Gal(b1-4)[Fuc(a1-3)]Glc
# Method in brief: as §1
# [5] = molecular target: Fuc(a1-2)[GalNAc(a1-3)]Gal(b1-3)GalNAc(a1-3)[Fuc(a1-2)]Gal(b1-4)GlcNAc
# Method in brief: as §1
# [6] = molecular target: Fuc(a1-2)[GalNAc(a1-3)]Gal(b1-3)GalNAc(b1-3)Gal(a1-4)Gal(b1-4)Glc
# Method in brief: as §1
# [7] = molecular target: Fuc(a1-2)[GalNAc(a1-3)]Gal(b1-4)Glc
# Method in brief: as §1
# [8] = molecular target: Fuc(a1-2)[GalNAc(a1-3)]Gal(b1-4)GlcNAc(b1-2)Man(a1-3)[Fuc(a1-2)[GalNAc(a1-3)]Gal(b1-4)GlcNAc(b1-2)Man(a1-6)]Man(b1-4)GlcNAc(b1-4)GlcNAc
# Method in brief: as §1
# [9] = molecular target: Fuc(a1-2)[GalNAc(a1-3)]Gal(b1-4)GlcNAc(b1-3)Gal(b1-4)GlcNAc(b1-3)Gal(b1-4)GlcNAc
# Method in brief: as §1
# [10] = molecular target: Fuc(a1-2)[GalNAc(a1-3)]Gal(b1-4)GlcNAc(b1-3)[Fuc(a1-2)[GalNAc(a1-3)]Gal(b1-4)GlcNAc(b1-6)]GalNAc
# Method in brief: as §1
# [11] = molecular target: Fuc(a1-2)[GalNAc(a1-4)]Gal(b1-4)GlcNAc
# Method in brief: as §1
# [12] = molecular target: Fuc(a1-3)[Gal(b1-4)]GlcNAc(b1-4)Gal(b1-4)[Fuc(a1-3)]GlcNAc(b1-4)Gal(b1-4)[Fuc(a1-3)]GlcNAc
# Method in brief: as §1
# Gal(a1-4)GlcNAc = molecular target: Gal(a1-4)GlcNAc
# Method in brief: as §1
# Gal(b1-2)Gal = molecular target: Gal(b1-2)Gal
# Method in brief: as §1
# Gal(b1-3)GalNAc = molecular target: Gal(b1-3)GalNAc
# Method in brief: as §1
# [13] = molecular target: Gal(b1-3)GlcNAc(b1-2)[Gal(b1-3)GlcNAc(b1-6)]Man(a1-6)[Gal(b1-3)GlcNAc(b1-2)Man(a1-3)]Man(b1-4)GlcNAc(b1-4)GlcNAc
# Method in brief: as §1
# [14] = molecular target: Gal(b1-3)GlcNAc(b1-6)GalNAc
# Method in brief: as §1
# [15] = molecular target: Gal(b1-3)[Neu5Ac(a2-6)]GalNAc
# Method in brief: as §1
# Gal(b1-4)Glc = molecular target: Gal(b1-4)Glc
# Method in brief: as §1
# [16] = molecular target: Gal(b1-4)GlcNAc(b1-2)Man(a1-3)[Gal(b1-4)GlcNAc(b1-2)Man(a1-6)]Man(b1-4)GlcNAc(b1-4)GlcNAc
# Method in brief: as §1
# [17] = molecular target: Gal(b1-4)GlcNAc(b1-2)Man(a1-3)[GlcNAc(b1-4)][Gal(b1-4)GlcNAc(b1-2)Man(a1-6)]Man(b1-4)GlcNAc(b1-4)GlcNAc
# Method in brief: as §1
# [18] = molecular target: Gal(b1-4)GlcNAc(b1-2)Man(a1-6)[GlcNAc(b1-2)Man(a1-3)]Man(b1-4)GlcNAc(b1-4)GlcNAc
# Method in brief: as §1
# [19] = molecular target: Gal(b1-4)GlcNAc(b1-3)[Gal(b1-4)GlcNAc(b1-6)]Gal(b1-4)GlcNAc
# Method in brief: as §1
# Gal3S(b1-4)GlcNAc = molecular target: Gal3S(b1-4)GlcNAc
# Method in brief: as §1
# Gal4S(b1-4)GlcNAc = molecular target: Gal4S(b1-4)GlcNAc
# Method in brief: as §1
# GalNAc(a1-3)Gal = molecular target: GalNAc(a1-3)Gal
# Method in brief: as §1
# GalNAc(a1-3)GalNAc = molecular target: GalNAc(a1-3)GalNAc
# Method in brief: as §1
binder,measurement,setting,value
"HPAIIITrx (Helix pomatia), Q1KM18 (protein) MLFVTIISLGLLAIVHGQCALKTIAFSAAIDREQTFDANQVVIYDIVITNHGNAYDNSTGLFTAPVDGMYSFQLNLLTIKEKEGWLELVHNGQLKVSVYAKQDSTYDSSSNSVIIKMKEGDRVNVRAHKKSGLFGRDDELYNTFSGHFLSGL",glycan array binding signal (z-score),[1],3.03
same,glycan array binding signal (z-score),[2],-0.143
same,glycan array binding signal (z-score),[3],3.07
same,glycan array binding signal (z-score),Fuc(a1-2)Gal(b1-4)GlcNAc,-0.3
same,glycan array binding signal (z-score),Fuc(a1-2)Gal6S(b1-4)Glc,-0.211
same,glycan array binding signal (z-score),Fuc(a1-2)[Gal(a1-3)]Gal,-0.256
same,glycan array binding signal (z-score),[4],-0.413
same,glycan array binding signal (z-score),[5],4.37
same,glycan array binding signal (z-score),[6],3.47
same,glycan array binding signal (z-score),[7],2.02
same,glycan array binding signal (z-score),[8],6.33
same,glycan array binding signal (z-score),[9],2.94
same,glycan array binding signal (z-score),[10],3.2
same,glycan array binding signal (z-score),[11],3.52
same,glycan array binding signal (z-score),[12],-0.564
same,glycan array binding signal (z-score),Gal(a1-4)GlcNAc,-0.387
same,glycan array binding signal (z-score),Gal(b1-2)Gal,0.163
same,glycan array binding signal (z-score),Gal(b1-3)GalNAc,-0.149
same,glycan array binding signal (z-score),[13],-0.132
same,glycan array binding signal (z-score),[14],-0.368
same,glycan array binding signal (z-score),[15],-0.314
same,glycan array binding signal (z-score),Gal(b1-4)Glc,-0.056
same,glycan array binding signal (z-score),[16],-0.38
same,glycan array binding signal (z-score),[17],-0.402
same,glycan array binding signal (z-score),[18],-0.301
same,glycan array binding signal (z-score),[19],-0.21
same,glycan array binding signal (z-score),Gal3S(b1-4)GlcNAc,-0.024
same,glycan array binding signal (z-score),Gal4S(b1-4)GlcNAc,-0.358
same,glycan array binding signal (z-score),GalNAc(a1-3)Gal,2.5
same,glycan array binding signal (z-score),GalNAc(a1-3)GalNAc,3.35
